# In PubChem BioAssay (Tox21):
# Unmarked numbers belong to inactive results. Records with an inconclusive call do not appear. A call without a number means that no potency is given here. Active and inactive are the calls of the source. Unless noted, the call rests on the fitted dose curve.
# Key:
# [1] = qHTS assay to identify small molecule antagonists of the sonic hedgehog signaling (Shh) pathway (AID 1259369); further: nearly all actives have a fitted effect of over 45% in size; further: potency means the concentration at half of the fitted maximal effect
# Outline: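 Inhibition of Shh signalling is measured as reduced Gli1-response-element firefly luciferase output in an NIH/3T3-derived stable reporter clone stimulated with conditioned medium for 24hr.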
# [2] = molecular target: Estrogen receptor beta (Homo sapiens) (UniProt Q92731); assay: qHTS assay to identify small molecule agonists of the estrogen receptor beta (ER-beta) signaling pathway (AID 1259377; active means well fitted activation curve with a large enough effect in the signal ratio in the repeat runs, not every such curve was filed as active; the % refers to the signal ratio)
# Outline: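 Reporter cells (HEK293T, ER-beta-UAS-bla) receive compounds or DMSO after a 6 hr pre-incubation. They then incubate 16 hr at 37C/5% CO2, and fluorescence from LiveBLAzer B/G substrate is measured after 2 hours at room temperature.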
# [3] = molecular target: Estrogen receptor beta (Homo sapiens) (UniProt Q92731); assay: qHTS assay to identify small molecule antagonists of the estrogen receptor beta (ER-beta) signaling pathway (AID 1259378; active means well fitted inhibition curve with a large enough effect in the signal ratio in the repeat runs, not every such curve was filed as active; the % refers to the signal ratio)
# Outline: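 ER-beta-UAS-bla HEK293T cells in 2% charcoal-stripped FBS medium treated with compound plus 1nM final 17-beta-estradiol for 16 hr at 37C. Beta-lactamase reporter read by FRET substrate fluorescence after 2 hours at room temperature.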
# [4] = qHTS assay to identify small molecule agonists of the estrogen receptor beta (ER-beta) signaling pathway - cell viability counter screen (AID 1259380; active means well fitted curve in the direction sought with a large enough effect in the repeat runs; an effect the other way counts as inactive or inconclusive; further: nearly all actives have a fitted effect of over 30% in size)
# Outline: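 Same-well viability counter screen. Cells: ER-beta-UAS-bla HEK293T, plated 6 hr before compound, in 2% charcoal-stripped FBS. Compound exposure 16 hr, 37C; viability by CellTiter-Glo luminescence after 30 min at room temperature.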
# [5] = qHTS assay to identify small molecule antagonists of the estrogen receptor beta (ER-beta) signaling pathway - cell viability counter screen (AID 1259382; active means well fitted curve in the direction sought with a large enough effect in the repeat runs; an effect the other way counts as inactive or inconclusive; further: series mostly up to about 92 µM; nearly all actives have a fitted effect of over 55% in size)
# Outline: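 Following a 6 hr plating period, HEK293T cells carrying a UAS-driven beta-lactamase reporter under ER-beta control received compounds and 1nM E2 (final). After 16 hr at 37C and 2 hr substrate loading, CellTiter-Glo luminescence indicated viability.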
# [6] = molecular target: Estrogen receptor (Homo sapiens) (UniProt P03372); assay: qHTS assay to identify small molecule agonists of the estrogen receptor alpha (ER-alpha) signaling pathway in the presence of an antagonist (AID 1259383); further: top concentration of the series differs between compounds; nearly all actives have a fitted effect of over 15% in size
# Outline: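 Cells are hormone-deprived for 5 days (charcoal-stripped FBS, no phenol red), plated for 24hr, spiked with 10.0nM ICI-182,780, then dosed at 15 concentrations. After 22hr at 37C, ONE-Glo luminescence reports ERE-luciferase activity.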
# [7] = qHTS assay to identify small molecule agonists of the estrogen receptor alpha (ER-alpha) signaling pathway in the presence of an antagonist - cell viability counter screen (AID 1259386; active means well fitted curve in the direction sought with a large enough effect in the repeat runs; an effect the other way counts as inactive or inconclusive;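 further: series mostly up to about 92 µM; cells exposed to compounds for 22 h at 37 °C before the viability read; nearly all actives have a fitted effect of over 30% in size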)
# Outline: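 Cells are starved of estrogens for 5 days in charcoal-stripped serum, seeded for 24hr and co-treated with ICI-182,780 (10.0nM final) and test compounds. After 22hr at 37C, viability is read as CellTiter-Fluor fluorescence.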
# [8] = molecular target: Progesterone receptor (Homo sapiens) (UniProt P06401); assay: qHTS assay to identify small molecule agonists of the progesterone receptor (PR) signaling pathway (AID 1346784); further: nearly all actives have a fitted effect of over 30% in size
# Outline: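 Reporter assay, GripTite PR-UAS-bla HEK 293T cells: 16 hr exposure to DMSO-dissolved compounds at 37C, 5% CO2, in steroid-depleted (2% charcoal-stripped FBS) medium; beta-lactamase measured by FRET fluorescence.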
# [9] = qHTS assay to identify small molecule agonists of the progesterone receptor (PR) signaling pathway - cell viability counter screen (AID 1346799); further: nearly all actives have a fitted effect of over 45% in size
# Outline: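 Multiplexed viability read: CellTiter-Glo luminescence, 30 min RT, following LiveBLAzer FRET measurement on PR-UAS-bla HEK293T cells exposed to compounds 16 hr.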
# [10] = qHTS assay to identify small molecule antagonists of the TGF-beta/Smad signaling pathway - cell viability counter screen (AID 1346824; active means well fitted curve in the direction sought with a large enough effect in the repeat runs; an effect the other way counts as inactive or inconclusive; further: nearly all actives have a fitted effect of over 50% in size)
# Outline: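 SBE-bla HEK 293T cells, incubated overnight, then compound plus 0.25 ng/mL TGF-beta1 (stock added) for 5 hr at 37 C. Viability was read in the same wells by CellTiter-Glo luminescence after 30 min at room temperature.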
# [11] = qHTS assay to identify small molecule agonists of the TGF-beta/Smad signaling pathway - cell viability counter screen (AID 1346829; active means well fitted curve in the direction sought with a large enough effect in the repeat runs; an effect the other way counts as inactive or inconclusive; further: top concentration of the series differs between compounds; nearly all actives have a fitted effect of over 45% in size)
# Outline: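 Luminescence from CellTiter-Glo, read after a 30 min room-temperature incubation, gives cell viability of SBE-bla HEK 293T cells treated 5 hr with compounds at 37 C.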
# [12] = molecular target: Thyrotropin-releasing hormone receptor (Homo sapiens) (UniProt P34981); assay: qHTS assay to identify small molecule antagonists of the thyrotropin-releasing hormone receptor (TRHR) signaling pathway (AID 1346877; active means well fitted inhibition curve with a large enough effect in the repeat runs, not every such curve was filed as active; further: series mostly up to about 51 µM)
# Outline: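 Cells (TRHR-HEK293) are plated and kept 18 h at 37 °C/5% CO2. A calcium-sensitive dye is added for 2 h, compound follows for 5 min at room temperature, and TRH is then given at 1 nM final.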
# [13] = molecular target: Thyrotropin-releasing hormone receptor (Homo sapiens) (UniProt P34981); assay: qHTS assay to identify small molecule agonists of the thyrotropin-releasing hormone receptor (TRHR) signaling pathway (AID 1346891); further: series mostly up to about 58 µM
# Outline: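 Readout was intracellular calcium fluorescence in TRHR-Hek293 cells. Cells were incubated 18 h, dye-loaded 2 h at 37 °C, and treated with compound in agonist mode.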
# [14] = qHTS assay to identify small molecule agonists of the androgen receptor (AR) signaling pathway in the presence of an antagonist - cell viability counter screen (AID 1259379; active means well fitted curve in the direction sought with a large enough effect in the repeat runs; an effect the other way counts as inactive or inconclusive;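 further: MDA-kb2 human breast cancer cells carrying an MMTV luciferase reporter; series mostly up to about 92 µM; nearly all actives have a fitted effect of over 25% in size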)
# Outline: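 Fluorescence from CellTiter-Fluor, added after 15 hr and read 1 hr later, gave cell viability. Cells were MDA-kb2 exposed to compounds (15 concentrations) in the presence of 3.0uM nilutamide at 37C, 0% CO2.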
# [15] = molecular target: Androgen receptor (Homo sapiens) (UniProt P10275); assay: qHTS assay to identify small molecule agonists of the androgen receptor (AR) signaling pathway in the presence of an antagonist (AID 1259381); further: nearly all actives have a fitted effect of over 15% in size; further: potency means the concentration at half of the fitted maximal effect
# Outline: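 Cells are MDA-kb2 (human breast carcinoma, MMTV-luc, AR/GR responsive). Nilutamide is present at 3.0uM final throughout; compounds are added at 15 concentrations and incubated 16hr at 37C before ONE-Glo luminescence detection.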
# [16] = qHTS assay to identify small molecule agonists or antagonists of the thyroid stimulating hormone receptor (TSHR) signaling pathway - wild type cell line counter screen (AID 1259384)
# Outline: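 Wild-type Hek293 cells, 800/well, 18 h at 37C, then compound with Ro20-1724 for 30 min RT. cAMP by HTRF (cAMP-d2/anti-cAMP cryptate), 1 h RT, fluorescence read. 15 concentrations, triplicates.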
# [17] = molecular target: Thyrotropin receptor (Homo sapiens) (UniProt P16473); assay: qHTS assay to identify small molecule antagonists of the thyroid stimulating hormone receptor (TSHR) signaling pathway (AID 1259385); further: nearly all actives have a fitted effect of over 20% in size
# Outline: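 TSHR-HEK293 cells (800/well) plated 18 h, then compounds with Ro20-1724 and TSH at 1.5 ng/mL final, 30 min at room temperature. cAMP quantified by HTRF (cAMP-d2/anti-cAMP-cryptate, 1 h); 15 concentrations in triplicate.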
# [18] = qHTS assay to identify small molecule agonists of the TGF-beta/Smad signaling pathway (AID 1346859; active means well fitted activation curve with a large enough effect in the signal ratio in the repeat runs, not every such curve was filed as active; the % refers to the signal ratio; further: series mostly up to about 77 µM)
# Outline: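 Screening used HEK 293T SBE-bla cells at 4,000/well. Test agents: 5 hr, 37 C. Detection: FRET substrate, 2 hr RT, then excitation 405 nm with emissions at 460 and 530 nm.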
# [19] = molecular target: Progesterone receptor (Homo sapiens) (UniProt P06401); assay: qHTS assay to identify small molecule antagonists of the progesterone receptor (PR) signaling pathway (AID 1346795; active means well fitted inhibition curve with a large enough effect in the signal ratio in the repeat runs, not every such curve was filed as active; the % refers to the signal ratio)
# Outline: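 Stimulus R5020 at 1 nM final; cells HEK293T PR-UAS-bla; medium with 2% charcoal-stripped FBS; compound exposure 16 hr at 37C, 5% CO2; detection by FRET beta-lactamase substrate, 2 hr, room temperature.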
# [20] = qHTS assay to identify small molecule antagonists of the progesterone receptor (PR) signaling pathway - cell viability counter screen (AID 1346798; active means well fitted curve in the direction sought with a large enough effect in the repeat runs; an effect the other way counts as inactive or inconclusive; further: series mostly up to about 92 µM; nearly all actives have a fitted effect of over 50% in size)
# Outline: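 In the same plates used for the beta-lactamase readout, cell viability of compound- and R5020-treated PR-UAS-bla HEK293T cells (16 hr, 37C) was assessed by CellTiter-Glo luminescence.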
# Sequence of Progesterone receptor (Homo sapiens) (P06401 whole entry, looked up): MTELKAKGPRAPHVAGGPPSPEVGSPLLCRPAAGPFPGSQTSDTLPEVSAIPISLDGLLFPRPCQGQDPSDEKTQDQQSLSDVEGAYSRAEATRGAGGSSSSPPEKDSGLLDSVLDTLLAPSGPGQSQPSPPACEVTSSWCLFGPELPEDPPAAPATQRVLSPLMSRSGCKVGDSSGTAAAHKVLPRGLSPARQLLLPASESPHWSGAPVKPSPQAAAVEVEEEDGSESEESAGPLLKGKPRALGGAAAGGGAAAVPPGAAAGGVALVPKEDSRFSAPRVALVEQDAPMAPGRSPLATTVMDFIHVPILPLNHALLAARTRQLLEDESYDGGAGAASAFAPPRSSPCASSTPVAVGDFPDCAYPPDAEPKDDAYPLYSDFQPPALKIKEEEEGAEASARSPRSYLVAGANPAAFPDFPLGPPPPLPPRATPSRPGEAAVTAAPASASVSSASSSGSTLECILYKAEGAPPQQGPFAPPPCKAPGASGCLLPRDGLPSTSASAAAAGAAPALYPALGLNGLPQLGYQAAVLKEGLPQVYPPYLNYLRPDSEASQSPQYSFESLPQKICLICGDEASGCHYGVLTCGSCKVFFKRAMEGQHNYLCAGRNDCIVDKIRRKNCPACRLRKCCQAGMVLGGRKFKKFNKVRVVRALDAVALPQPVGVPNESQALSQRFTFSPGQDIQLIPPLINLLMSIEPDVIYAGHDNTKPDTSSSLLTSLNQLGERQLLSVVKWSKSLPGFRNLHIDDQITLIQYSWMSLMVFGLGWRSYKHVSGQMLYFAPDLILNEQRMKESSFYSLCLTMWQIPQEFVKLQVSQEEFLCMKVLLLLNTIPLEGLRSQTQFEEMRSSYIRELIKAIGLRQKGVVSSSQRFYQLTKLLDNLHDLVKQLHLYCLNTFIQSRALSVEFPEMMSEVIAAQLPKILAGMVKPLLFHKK
# Sequence of Estrogen receptor (Homo sapiens) (P03372 whole entry, looked up): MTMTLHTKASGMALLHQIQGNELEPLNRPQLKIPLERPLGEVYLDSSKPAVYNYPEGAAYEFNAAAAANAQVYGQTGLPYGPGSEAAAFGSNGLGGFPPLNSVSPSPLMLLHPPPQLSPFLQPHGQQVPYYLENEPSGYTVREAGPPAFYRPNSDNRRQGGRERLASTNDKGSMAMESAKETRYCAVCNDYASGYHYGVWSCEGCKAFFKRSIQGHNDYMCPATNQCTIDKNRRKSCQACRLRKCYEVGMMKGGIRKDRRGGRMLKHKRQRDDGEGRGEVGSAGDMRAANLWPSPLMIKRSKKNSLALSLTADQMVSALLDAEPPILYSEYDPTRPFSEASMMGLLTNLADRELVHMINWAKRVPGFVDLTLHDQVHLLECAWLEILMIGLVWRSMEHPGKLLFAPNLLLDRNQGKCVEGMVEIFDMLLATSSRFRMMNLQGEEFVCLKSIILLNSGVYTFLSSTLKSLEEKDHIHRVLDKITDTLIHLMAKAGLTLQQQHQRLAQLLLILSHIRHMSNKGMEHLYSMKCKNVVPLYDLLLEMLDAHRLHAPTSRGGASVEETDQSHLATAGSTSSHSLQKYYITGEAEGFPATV
# Sequence of Estrogen receptor beta (Homo sapiens) (Q92731 whole entry, looked up): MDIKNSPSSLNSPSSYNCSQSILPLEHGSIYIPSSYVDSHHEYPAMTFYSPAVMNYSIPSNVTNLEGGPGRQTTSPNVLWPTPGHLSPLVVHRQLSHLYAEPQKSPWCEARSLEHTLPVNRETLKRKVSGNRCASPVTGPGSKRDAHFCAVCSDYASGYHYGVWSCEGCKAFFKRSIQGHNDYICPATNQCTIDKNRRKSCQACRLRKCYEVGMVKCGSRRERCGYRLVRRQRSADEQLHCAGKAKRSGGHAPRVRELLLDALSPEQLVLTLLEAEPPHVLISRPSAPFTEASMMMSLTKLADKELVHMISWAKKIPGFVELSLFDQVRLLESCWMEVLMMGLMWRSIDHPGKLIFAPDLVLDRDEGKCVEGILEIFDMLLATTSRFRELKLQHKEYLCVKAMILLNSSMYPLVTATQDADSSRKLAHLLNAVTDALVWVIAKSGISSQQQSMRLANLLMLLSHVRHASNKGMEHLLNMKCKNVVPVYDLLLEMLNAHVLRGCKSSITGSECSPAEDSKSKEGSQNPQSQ
# Sequence of Thyrotropin-releasing hormone receptor (Homo sapiens) (P34981 whole entry, looked up): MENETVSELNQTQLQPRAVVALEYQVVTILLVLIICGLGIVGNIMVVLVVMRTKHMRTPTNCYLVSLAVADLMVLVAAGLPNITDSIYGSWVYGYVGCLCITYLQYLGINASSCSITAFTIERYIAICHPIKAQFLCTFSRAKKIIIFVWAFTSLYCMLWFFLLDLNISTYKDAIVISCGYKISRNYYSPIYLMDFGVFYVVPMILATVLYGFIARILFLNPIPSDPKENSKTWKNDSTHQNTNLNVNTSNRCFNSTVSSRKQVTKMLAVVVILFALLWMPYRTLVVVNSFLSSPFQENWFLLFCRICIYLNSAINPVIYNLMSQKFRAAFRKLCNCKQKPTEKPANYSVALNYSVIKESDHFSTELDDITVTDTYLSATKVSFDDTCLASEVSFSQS
# Sequence of Androgen receptor (Homo sapiens) (P10275 whole entry, looked up): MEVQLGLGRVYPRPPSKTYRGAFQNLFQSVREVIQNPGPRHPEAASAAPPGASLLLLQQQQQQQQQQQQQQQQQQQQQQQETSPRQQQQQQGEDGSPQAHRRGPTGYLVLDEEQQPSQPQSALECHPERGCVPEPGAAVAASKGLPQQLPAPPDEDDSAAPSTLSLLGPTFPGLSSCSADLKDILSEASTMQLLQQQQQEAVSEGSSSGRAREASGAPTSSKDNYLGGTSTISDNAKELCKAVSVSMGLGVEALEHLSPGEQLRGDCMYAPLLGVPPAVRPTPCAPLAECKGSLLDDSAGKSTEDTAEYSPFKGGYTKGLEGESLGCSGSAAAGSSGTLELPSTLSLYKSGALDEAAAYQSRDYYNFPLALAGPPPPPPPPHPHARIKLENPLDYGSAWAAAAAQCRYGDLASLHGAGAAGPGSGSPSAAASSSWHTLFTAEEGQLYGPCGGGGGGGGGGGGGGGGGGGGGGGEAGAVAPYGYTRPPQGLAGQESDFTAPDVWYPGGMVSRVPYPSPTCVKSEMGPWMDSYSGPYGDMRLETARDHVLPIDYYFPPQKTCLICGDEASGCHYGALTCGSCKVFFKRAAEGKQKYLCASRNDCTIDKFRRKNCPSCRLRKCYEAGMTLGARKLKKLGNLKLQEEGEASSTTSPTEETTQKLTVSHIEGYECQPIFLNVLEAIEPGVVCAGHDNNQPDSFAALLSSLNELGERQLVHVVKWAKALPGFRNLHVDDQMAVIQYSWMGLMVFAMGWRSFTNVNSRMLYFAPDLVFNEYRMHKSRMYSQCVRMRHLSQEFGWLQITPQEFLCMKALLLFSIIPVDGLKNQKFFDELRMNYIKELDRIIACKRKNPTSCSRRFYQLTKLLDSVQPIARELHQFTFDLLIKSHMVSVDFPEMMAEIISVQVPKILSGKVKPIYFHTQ
# Sequence of Thyrotropin receptor (Homo sapiens) (P16473 whole entry, looked up): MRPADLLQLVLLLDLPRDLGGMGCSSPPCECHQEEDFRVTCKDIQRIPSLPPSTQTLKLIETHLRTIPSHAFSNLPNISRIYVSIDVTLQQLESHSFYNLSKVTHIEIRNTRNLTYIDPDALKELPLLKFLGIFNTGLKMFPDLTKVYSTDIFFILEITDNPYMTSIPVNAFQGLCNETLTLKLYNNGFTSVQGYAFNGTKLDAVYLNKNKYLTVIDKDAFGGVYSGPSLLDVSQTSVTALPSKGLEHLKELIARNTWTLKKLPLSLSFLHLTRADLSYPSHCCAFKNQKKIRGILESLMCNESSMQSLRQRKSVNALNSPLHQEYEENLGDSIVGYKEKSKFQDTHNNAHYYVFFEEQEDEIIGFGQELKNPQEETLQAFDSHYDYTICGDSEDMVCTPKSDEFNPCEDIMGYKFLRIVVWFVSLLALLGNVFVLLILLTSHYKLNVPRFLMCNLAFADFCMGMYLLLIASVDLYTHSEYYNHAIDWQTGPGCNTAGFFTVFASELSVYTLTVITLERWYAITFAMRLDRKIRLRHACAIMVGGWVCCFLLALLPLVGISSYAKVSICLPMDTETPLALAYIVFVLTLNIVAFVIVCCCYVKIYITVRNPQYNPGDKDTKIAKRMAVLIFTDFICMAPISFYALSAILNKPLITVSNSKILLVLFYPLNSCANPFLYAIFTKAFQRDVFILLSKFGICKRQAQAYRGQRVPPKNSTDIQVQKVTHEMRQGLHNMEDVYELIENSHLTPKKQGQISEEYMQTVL
compound,measurement,setting,value
CCOc1cc(OCC)c(C(=O)CCC(=O)O)cc1OCC,Potency,[1],inactive
same,Potency,[2],inactive
same,Potency,[3],inactive
same,Potency,[4],inactive
same,Potency,[5],inactive
same,Potency,[6],inactive
same,Potency,[7],inactive
same,outcome,[8],inactive
same,Potency,[9],inactive
same,Potency,[10],inactive
same,Potency,[11],inactive
same,outcome,[12],inactive
same,Potency,[13],inactive
CCCCCCCC/C=C\CCCCCCCC(N)=O,Potency,[1],inactive
same,Potency,[2],inactive
same,Potency,[14],inactive
same,Potency,[15],inactive
same,Potency,[5],inactive
same,Potency,[16],inactive
same,Potency,[17],inactive
same,outcome,[8],inactive
same,Potency,[9],inactive
same,Potency,[10],inactive
same,Potency,[11],inactive
same,outcome,[18],inactive
same,outcome,[12],inactive
same,Potency,[13],inactive
O=C(C(=O)c1ccc(Br)cc1)c1ccc(Br)cc1,Potency,[1],6.78 µM (active)
same,activation,[2],0.63% [at 19 µM]
same,"activity change, negative = cytotoxicity",[14],0.135% [at 19 µM]
same,"activity change, negative = cytotoxicity",[4],0.571% [at 19 µM]
same,Potency,[15],15.2 µM (active)
same,"activity change, negative = cytotoxicity",[5],-2.64% [at 19 µM]
same,activation,[6],0.308% [at 19 µM]
same,"activity change, negative = inhibition",[17],-5.08% [at 19 µM]
same,"activity change, negative = cytotoxicity",[7],0.0353% [at 19 µM]
same,"activity change, negative = cytotoxicity",[9],14.5% [at 19 µM]
same,"viability change, negative = cytotoxic",[10],7.81% [at 15.8 µM]
same,"activity change, negative = cytotoxicity",[11],0.5% [at 15.8 µM]
same,activation,[18],2.2% [at 15.8 µM]
same,"activity, negative = inhibition",[12],-2.27% [at 10.5 µM]
same,activation,[13],0.083% [at 11.8 µM]
OC(CCN1CCCCC1)(c1ccccc1)C1CCCCC1 (stereo unspecified),Potency,[1],8.41 µM (active)
same,Potency,[2],inactive
same,Potency,[3],inactive
same,Potency,[4],inactive
same,Potency,[5],inactive
same,Potency,[6],inactive
same,Potency,[16],inactive
same,Potency,[7],inactive
same,outcome,[8],inactive
same,Potency,[19],inactive
same,Potency,[20],inactive
same,Potency,[9],inactive
same,Potency,[10],inactive
same,Potency,[11],inactive
